An excerpt weighted towards active compounds, which were near 19% of everything screened.
ELG1 repair inh = inhibitors of ELG1-dependent DNA repair in HEK293T cells; HEK293T ELG1-luciferase reporter, luminescence, 16 h; DNA damage induced by 5-fluorouridine; Potency, µM (series often up to 46.1 µM), for inactives: at the top dose activity change, negative = inhibition, actives largely listed as inhibitors; hit rate 2.3% among 330,000; note: potency is the fitted concentration of half-maximal effect; nearly all actives have a fitted effect of over 55% in size
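Luminescence from the luciferase reporter, measured 30 min after ONE-Glo reagent at room temperature, was the read-out. Beforehand, 2,000 cells per well were exposed for 16 hr at 37 °C to 5-fluorouridine together with compound or vehicle.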
Giardia killer = Giardia lamblia killing | Giardia lamblia trophozoite viability | activity change, % at 7.66 µM, hits read low | hit rate 0.15% among 340,000 | AID 540267; in the data active = activity change below about -80%; inconclusive = between about -30% and that limit;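 note: parasites exposed to compound for two days anaerobically before the ATP read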
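ATP-content bioluminescence gauges trophozoite survival. Cells (100/well) receive compound and incubate anaerobically for 48 hrs at 37 deg C; detection reagent follows for 15-30 min at room temperature.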
TDP1 cell CPT = DT40-hTDP1 cell growth loss with CPT; chicken DT40 Tdp1-/-;hTDP1 cells + 20 nM CPT, ATP luminescence, 48 h; Potency, µM (series often up to 46.2 µM), for inactives: at the highest dose activity change, negative = growth inhibition, usual class: inhibitors; hit rate 12% among 420,000; AID 686979; note: potency is the fitted concentration of half-maximal effect; nearly all actives have a fitted effect of over 55% in size
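Cell growth measured by CellTiter-Glo luminescence after a minimum 48 h, 37 C compound exposure with 20 nM CPT in Tdp1-knockout DT40 cells stably expressing hTDP1, seeded 400/well; qHTS titration format.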
TDP1 inh = blocks human tyrosyl-DNA phosphodiesterase 1; recombinant TDP1, AlphaScreen DNA substrate cleavage; Potency, µM (highest dose often 130 µM), without a hit: at the highest dose activity change, negative = inhibition, actives largely listed as inhibitors; hit rate 0.28% among 350,000; AID 485290; note: potency is the fitted concentration of half-maximal effect; nearly all actives have a fitted effect of over 40% in size
Target sequence (Q9NUW8 whole entry, looked up): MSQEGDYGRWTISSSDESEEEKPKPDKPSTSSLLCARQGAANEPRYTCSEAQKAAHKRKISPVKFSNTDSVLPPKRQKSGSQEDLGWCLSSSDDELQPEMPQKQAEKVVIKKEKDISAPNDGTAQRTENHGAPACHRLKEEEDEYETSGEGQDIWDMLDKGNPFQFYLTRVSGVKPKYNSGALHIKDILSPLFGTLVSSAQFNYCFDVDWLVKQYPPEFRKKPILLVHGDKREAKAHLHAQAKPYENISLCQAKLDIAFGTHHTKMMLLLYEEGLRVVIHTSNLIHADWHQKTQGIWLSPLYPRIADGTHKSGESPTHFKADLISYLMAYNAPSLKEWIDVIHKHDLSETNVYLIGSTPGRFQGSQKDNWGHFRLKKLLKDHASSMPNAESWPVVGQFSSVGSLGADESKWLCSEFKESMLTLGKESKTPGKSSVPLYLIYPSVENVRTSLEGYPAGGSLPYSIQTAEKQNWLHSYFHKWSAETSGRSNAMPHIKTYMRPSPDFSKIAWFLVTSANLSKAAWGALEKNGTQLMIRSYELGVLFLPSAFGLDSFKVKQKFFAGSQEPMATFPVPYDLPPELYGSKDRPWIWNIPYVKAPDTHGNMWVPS
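Steps: enzyme plus compound, 15 min RT; add biotin/phosphotyrosine-FITC oligonucleotide (15 nM final), react 5 min; add donor/acceptor beads (10 ug/ml final), 10 min; read AlphaScreen. Tdp1 at 1 nM final.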
TDP1 cell noCPT = qHTS for Inhibitors of human tyrosyl-DNA phosphodiesterase 1 (TDP1): qHTS in cells in absence of CPT. Potency, µM (highest dose often 46.2 µM), for the others: at the top dose activity change, negative = growth inhibition, most hits filed as inhibitors. DT40 Tdp1-/- hTDP1 cells, no CPT, ATP luminescence, 48 h. hit rate 15% among 420,000; note: potency is the fitted concentration of half-maximal effect; nearly all actives have a fitted effect of over 55% in size
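Compound effects on proliferation are scored in DT40 Tdp1-/-;hTDP1 cells in the absence of CPT. ATP levels (CellTiter-Glo luminescence) are recorded after a ≥48 hr, 37 °C incubation.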
IL1B secr inh = inhibitors of inflammasome signaling (IL-1 beta secretion). THP-1 LPS/ATP IL-1B secretion, AlphaLISA, 16 h; hits give low values. activity change, % at 57.5 µM. hit rate 4.7% among 360,000. AID 743279; in the data active = activity change below about -50%; inconclusive = mostly about -30% to -49%
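Secreted IL-1B measured by AlphaLISA bead assay after 16 h compound exposure of THP-1 cells; compounds (final up to 57.5 uM) added 1 h before LPS (250 ng/mL) and ATP (1.25 mM) stimulation; lower signal means less secretion.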
Starred values were filed as active, the others as inactive; [ ] = another dose, or the depositor's remark. Unless noted, calls come from the whole dose curve; as a rule, active = well fitted curve in the direction sought with a large enough effect; inconclusive = small, poorly fitted or top-dose-only effect, or another doubt; inactive = no such curve, though single readings can be large; an effect the other way counts as inactive or inconclusive. % is set by controls: 0 for no effect and ±100 for the full control effect.

For Cc1ccc(C(=O)CSc2nc3ccccc3c(=O)[nH]2)cc1 the results were ELG1 repair inh inconclusive, Giardia killer -17, TDP1 cell CPT 5.8µM*, TDP1 inh 3%, TDP1 cell noCPT 8.2µM* and IL1B secr inh 0.
For CCCN1CCC(=O)N([C@H](CSc2ccc(C)cc2)Cc2ccccc2)CC1 the results were ELG1 repair inh -1%, Giardia killer -19, TDP1 cell CPT 29µM*, TDP1 inh 4%, TDP1 cell noCPT inconclusive and IL1B secr inh -17.
O=C(CN1CCN(S(=O)(=O)c2ccc(F)cc2)CC1)Nc1cc(C(F)(F)F)ccc1Cl was read as ELG1 repair inh 26µM*, Giardia killer -25, TDP1 cell CPT 21µM*, TDP1 inh 2%, TDP1 cell noCPT inconclusive and IL1B secr inh -18.
CCOc1ccc(OC(=O)c2cn(-c3cccc(OC)c3)c(=O)c3ccccc23)cc1 was read as TDP1 cell CPT inconclusive, TDP1 inh 1% and TDP1 cell noCPT inconclusive.
`COc1ccc(C(=O)NC2CC(=O)N(c3ccc4c(c3)OCCO4)C2)cc1` (stereo unspecified) gave TDP1 cell CPT 1%, TDP1 inh -3% and TDP1 cell noCPT -27%.
`CCOC(=O)Cc1ccc(NC(=O)Nc2nnc(N3CCCCC3C)s2)cc1` (stereo unspecified) gave TDP1 cell CPT 12µM*, TDP1 inh 3% and TDP1 cell noCPT 12µM*.
CC(C)=CCc1c(O)cc2occ(-c3ccc4c(c3)OCO4)c(=O)c2c1O was read as TDP1 cell CPT inconclusive, TDP1 inh 11%[56.1 µM] and TDP1 cell noCPT inconclusive.
`Cc1ccc(CNc2nc3cc(-c4ccccc4)sc3c(=O)n2C)c(C)c1` gave TDP1 cell CPT 16µM*, TDP1 cell noCPT -25% and IL1B secr inh 7.
CCOc1ccc(S(=O)(=O)N2CCN(Cc3nc4ccc(C)cc4o3)CC2)cc1 was read as TDP1 cell CPT 18µM*, TDP1 inh 1% and TDP1 cell noCPT inconclusive.
For O=C(O)C1CC=CCC1C(=O)Nc1ccccc1 (stereo unspecified) the results were ELG1 repair inh inconclusive, Giardia killer 13, TDP1 cell CPT 12%, TDP1 inh 22µM*, TDP1 cell noCPT -11% and IL1B secr inh 17.
For CC(C)CCN(CC(=O)NCc1ccc(F)cc1)S(=O)(=O)c1ccccc1F the results were ELG1 repair inh -14%, Giardia killer -19, TDP1 cell CPT 23µM*, TDP1 cell noCPT inconclusive and IL1B secr inh -80*.
For C=C(c1nc2ccccc2s1)C1Cc2cccc3c2N(CCC3)C1 (stereo unspecified) the results were TDP1 cell CPT 0.089µM* and TDP1 cell noCPT 0.089µM*.
Screening COc1ccc2c(c1)OC[C@H]1[C@H]2N2C(=O)c3cc(Br)ccc3NC(=O)[C@@]2(C)[C@H]1c1ccccc1 returned ELG1 repair inh -1%, Giardia killer -22, TDP1 cell CPT -6%, TDP1 inh 0%, TDP1 cell noCPT inconclusive and IL1B secr inh -13.
For CCC1CCCCN1C(=O)Cn1c(=O)n(-c2ccccc2C(F)(F)F)c(=O)c2c(C)c(C(=O)N(C)C)sc21 (stereo unspecified) the results were TDP1 cell CPT -17%, TDP1 inh 0% and TDP1 cell noCPT -15%.
CCOC(=O)c1ccccc1NC(=O)CSc1nc2ncccc2o1 was read as TDP1 cell CPT 4%, TDP1 inh 5% and TDP1 cell noCPT -21%.
For O=C(Nc1ccc(Cc2ccncc2)cc1)C1CCC(N2C(=O)C3C4C=CC(C5CC45)C3C2=O)CC1 (stereo unspecified) the results were ELG1 repair inh 8.2µM*, Giardia killer 7, TDP1 cell CPT 18µM*, TDP1 inh -1%, TDP1 cell noCPT 15µM* and IL1B secr inh 0.
Screening Cc1ccccc1OCC(O)CN(Cc1ccccc1O)C1CCCCC1 (stereo unspecified) returned ELG1 repair inh -16%, Giardia killer -19, TDP1 cell CPT 16µM*, TDP1 inh 5%, TDP1 cell noCPT 13µM* and IL1B secr inh -66*.
COc1cc2c(cc1OC)C(c1ccc(-c3cc(Cl)ccc3Cl)o1)=NCC2 was read as ELG1 repair inh inconclusive, Giardia killer -1, TDP1 cell CPT 2.6µM*, TDP1 inh -9%, TDP1 cell noCPT 1.6µM* and IL1B secr inh -93*.
`COc1cccc(CN2C(=O)NC(C)(C3CCN(Cc4ccc(C)o4)CC3)C2=O)c1OC` (stereo unspecified) gave TDP1 cell CPT -5% and TDP1 cell noCPT -5%.
For CC(=O)c1ccc(NC(=O)CCCSc2nc(-c3ccco3)cc(C(F)(F)F)n2)cc1 the results were TDP1 cell CPT 23µM*, TDP1 inh 2% and TDP1 cell noCPT 16µM*.
Cc1nnn(C23CC4CC(CC(CC(=O)Nc5ccc(C)c(Cl)c5)(C4)C2)C3)n1 was read as ELG1 repair inh inconclusive, Giardia killer 15, TDP1 cell CPT inconclusive, TDP1 inh 0%, TDP1 cell noCPT inconclusive and IL1B secr inh -5.
O=C(Nc1ccc2c(c1)CCC2)Nc1ccccc1F was read as ELG1 repair inh inconclusive, Giardia killer 8, TDP1 cell CPT inconclusive, TDP1 inh 0% and TDP1 cell noCPT inconclusive.
For COc1ccc(S(=O)(=O)N2CCCN(CC(=O)Nc3ccc(OC)cc3OC)CC2)cc1 the results were TDP1 cell CPT inconclusive, TDP1 inh 6% and TDP1 cell noCPT 12µM*.
For CCn1c(SCC(=O)Nc2nccs2)nnc1-c1ccc(S(=O)(=O)N2CCCCC2)cc1 the results were ELG1 repair inh 21µM*, Giardia killer -9, TDP1 cell CPT inconclusive, TDP1 inh 5%, TDP1 cell noCPT 16µM* and IL1B secr inh -21.
Screening CC(Cc1ccccn1)NC(=O)CCc1nnc(C2CCCCC2)o1 (stereo unspecified) returned ELG1 repair inh inconclusive, Giardia killer 24, TDP1 cell CPT -6%, TDP1 inh -3%, TDP1 cell noCPT -16% and IL1B secr inh -14.
CC(=O)N1CCC2(CC1)CN(C(c1ccccc1)c1ccccc1)C2 was read as TDP1 cell CPT 1% and TDP1 cell noCPT inconclusive.
Screening COc1ccc(NC(NC(=O)c2ccc(OC)cc2)C(Cl)(Cl)Cl)cc1 (stereo unspecified) returned ELG1 repair inh -6%, Giardia killer 0, TDP1 cell CPT inconclusive, TDP1 inh 10%, TDP1 cell noCPT inconclusive and IL1B secr inh -78*.

Compound activity: PubChem BioAssay, National Center for Advancing Translational Sciences (NCATS)
